# In PubChem BioAssay (Tox21):
# Values without a mark were called inactive. Inconclusive results are not listed. A call without a number means that no potency is given here. Calls of active or inactive are those of the source. The call rests on the fitted dose curve; in most records, active means well fitted curve in the direction sought with a large enough effect in the repeat runs; inconclusive means weak or mixed curves; inactive means no such curve, though single readings can be large; an effect the other way counts as inactive or inconclusive.
# Tests used:
# [1] = qHTS RealTime-Glo MT Cell Viability Assay in HEK293 cells - 0 hour (AID 1224880); further: top concentration of the series differs between compounds; nearly all actives have a fitted effect of over 45% in size
# Outline: (§1)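 HEK293 + NanoLuc + prosubstrate, 600 cells/well; 5 h, 37 C/5% CO2; compound 23 nL in DMSO by pintool; 37 C; luminescence read at 0, 8, 16, 24, 32 and 40 h time points.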
# [2] = A CellTox Green Cytotoxicity Assay to monitor cytotoxicity in HEK293 cells - 32 hour (AID 1224881); further: nearly all actives have a fitted effect of over 40% in size
# Outline: (§2)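 Tox21 screen in HEK293: membrane-impermeant cyanine dye fluoresces on binding dead-cell DNA; compound pinned 5 h post-seeding, plates held at 37 C, signal read repeatedly through 40 h.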
# [3] = A CellTox Green Cytotoxicity Assay to monitor cytotoxicity in HepG2 cells - 0 hour (AID 1224882); further: nearly all actives have a fitted effect of over 35% in size
# Outline: (§3)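 Measurements at 0, 8, 16, 24, 32 and 40 h of treatment captured CellTox Green fluorescence in HepG2 cells that had been co-plated with reagent and preincubated 5 h at 37 C/5% CO2.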
# [4] = A CellTox Green Cytotoxicity Assay to monitor cytotoxicity in HepG2 cells - 32 hour (AID 1224883); further: nearly all actives have a fitted effect of over 50% in size; further: potency means the concentration at half of the fitted maximal effect
# Outline: as §3
# [5] = A CellTox Green Cytotoxicity Assay to monitor cytotoxicity in HEK293 cells - 8 hour (AID 1224884); further: nearly all actives have a fitted effect of over 35% in size
# Outline: as §2
# [6] = qHTS RealTime-Glo MT Cell Viability Assay in HepG2 cells - 16 hour (AID 1224885); further: nearly all actives have a fitted effect of over 50% in size
# Outline: (§4)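 qHTS, HepG2, 600 cells/well, RealTime-Glo (NanoLuc + prosubstrate) added with cells; 5 h preincubation; DMSO compound addition; 37 C; luminescence at 0/8/16/24/32/40 h.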
# [7] = qHTS RealTime-Glo MT Cell Viability Assay in HEK293 cells - 24 hour (AID 1224886); further: top concentration of the series differs between compounds; nearly all actives have a fitted effect of over 50% in size
# Outline: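 Assay medium contained NanoLuc luciferase plus cell-permeant prosubstrate, added with HEK293 cells at 600 cells/well. After 5 h at 37 C/5% CO2 compounds were added; plates stayed at 37 C for 40 h with serial luminescence reads.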
# [8] = qHTS RealTime-Glo MT Cell Viability Assay in HEK293 cells - 8 hour (AID 1224887); further: top concentration of the series differs between compounds; nearly all actives have a fitted effect of over 50% in size
# Outline: as §1
# [9] = A CellTox Green Cytotoxicity Assay to monitor cytotoxicity in HEK293 cells - 16 hour (AID 1224888); further: nearly all actives have a fitted effect of over 35% in size
# Outline: as §2
# [10] = qHTS RealTime-Glo MT Cell Viability Assay in HepG2 cells - 0 hour (AID 1224889); further: nearly all actives have a fitted effect of over 50% in size
# Outline: as §4
Compound,outcome [1],Potency [2],Potency [3],Potency [4],Potency [5],outcome [6],Potency [7],Potency [8],Potency [9],Potency [10],"activity change, negative = cytotoxicity [1]",cytotoxicity increase [2],cytotoxicity [3],cytotoxicity increase [4],cytotoxicity increase [5],"activity change, negative = cytotoxic [6]","activity change, negative = cytotoxicity [7]","activity change, negative = cytotoxicity [8]",activity change [9],"activity change, negative = cytotoxicity [10]"
C1COCCO1,inactive,inactive,inactive,inactive,inactive,inactive,inactive,inactive,inactive,inactive,,,,,,,,,,
NCCN1CCNC1=O,inactive,inactive,inactive,inactive,inactive,inactive,inactive,inactive,inactive,inactive,,,,,,,,,,
CC1(C)OC(=O)Nc2ccc(Br)cc21,inactive,inactive,inactive,inactive,inactive,inactive,inactive,inactive,inactive,inactive,,,,,,,,,,
Cc1ccccc1Br,inactive,inactive,inactive,inactive,inactive,inactive,inactive,inactive,inactive,inactive,,,,,,,,,,
CCCCC=O,inactive,inactive,inactive,inactive,inactive,inactive,inactive,inactive,inactive,inactive,,,,,,,,,,
C=C(C)C(=O)NCCC[N+](C)(C)C,inactive,inactive,inactive,inactive,inactive,inactive,inactive,inactive,inactive,inactive,,,,,,,,,,
COC[C@H](c1ccc(C(F)(F)F)cc1)N1CCN(C2(C)CCN(C(=O)c3c(C)ncnc3C)CC2)C[C@H]1C,inactive,inactive,inactive,inactive,inactive,inactive,inactive,inactive,inactive,inactive,,,,,,,,,,
CCCCCCCCCCCl,inactive,inactive,inactive,inactive,inactive,inactive,inactive,inactive,inactive,inactive,,,,,,,,,,
CCC(=O)Nc1cccc(N)c1,inactive,inactive,inactive,inactive,inactive,inactive,inactive,inactive,inactive,inactive,,,,,,,,,,
Cc1ccc(N)cc1[N+](=O)[O-],inactive,inactive,inactive,inactive,inactive,inactive,inactive,inactive,inactive,inactive,,,,,,,,,,
O=C(O)/C=C/c1ccc(Cn2ccnc2)cc1,inactive,inactive,inactive,inactive,inactive,inactive,inactive,inactive,inactive,inactive,,,,,,,,,,
CSc1ccc(C=O)cc1,inactive,inactive,inactive,inactive,inactive,inactive,inactive,inactive,inactive,inactive,,,,,,,,,,
Cc1nccn1CC1CCc2c(c3ccccc3n2C)C1=O (stereo not given),inactive,inactive,inactive,inactive,inactive,inactive,inactive,inactive,inactive,inactive,,,,,,,,,,
CCCCCCCCN(C)CCCCCCCC,inactive,inactive,inactive,22.1 µM (active),inactive,inactive,inactive,inactive,inactive,inactive,,,,,,,,,,
C=C(C)C1CC=C(C)C(O)C1 (stereo not given),inactive,inactive,inactive,inactive,inactive,inactive,inactive,inactive,inactive,inactive,,,,,,,,,,
NS(=O)(=O)c1cc2c(cc1Cl)NC(CSCc1ccccc1)=NS2(=O)=O,inactive,inactive,inactive,inactive,inactive,inactive,inactive,inactive,inactive,inactive,,,,,,,,,,
CO,inactive,inactive,inactive,inactive,inactive,inactive,inactive,inactive,inactive,inactive,,,,,,,,,,
OCC(CO)(CO)COCC(CO)(CO)CO,inactive,inactive,inactive,inactive,inactive,inactive,inactive,inactive,inactive,inactive,,,,,,,,,,
COC(=O)CCCCCCCCC(=O)OC,inactive,inactive,inactive,inactive,inactive,inactive,inactive,inactive,inactive,inactive,,,,,,,,,,
CCCCCN(CCCCC)C(=O)C(CCC(=O)O)NC(=O)c1ccc(Cl)c(Cl)c1 (stereo not given),inactive,inactive,inactive,inactive,inactive,inactive,inactive,inactive,inactive,inactive,,,,,,,,,,
COc1cc(C)cc(O)c1,inactive,inactive,inactive,inactive,inactive,inactive,inactive,inactive,inactive,inactive,,,,,,,,,,
CN(C)CCn1nnnc1SCC1=C(C(=O)O)N2C(=O)[C@@H](NC(=O)Cc3csc(N)n3)[C@H]2SC1,inactive,inactive,inactive,inactive,inactive,inactive,inactive,inactive,inactive,inactive,,,,,,,,,,
COc1ccc(COC=O)cc1,inactive,inactive,inactive,inactive,inactive,inactive,inactive,inactive,inactive,inactive,,,,,,,,,,
CC1=CCC2C(C1)C2(C)C (stereo not given),inactive,inactive,inactive,inactive,inactive,inactive,inactive,inactive,inactive,inactive,,,,,,,,,,

Compound,outcome [1],Potency [2],Potency [3],Potency [4],Potency [5],outcome [6],Potency [7],Potency [8],Potency [9],Potency [10],"activity change, negative = cytotoxicity [1]",cytotoxicity increase [2],cytotoxicity [3],cytotoxicity increase [4],cytotoxicity increase [5],"activity change, negative = cytotoxic [6]","activity change, negative = cytotoxicity [7]","activity change, negative = cytotoxicity [8]",activity change [9],"activity change, negative = cytotoxicity [10]"
OCCN1C[C@H](O)[C@@H](O)[C@H](O)[C@H]1CO,inactive,inactive,inactive,inactive,inactive,inactive,inactive,inactive,inactive,inactive,,,,,,,,,,
CCOC(=O)[C@H](CCc1ccccc1)N[C@@H](C)C(=O)N1CCC[C@H]1C(=O)O,inactive,inactive,inactive,inactive,inactive,inactive,inactive,inactive,inactive,inactive,,,,,,,,,,
O=C(O)CCNC(=O)c1ccc(N=Nc2ccc(O)c(C(=O)O)c2)cc1,inactive,inactive,inactive,inactive,inactive,inactive,inactive,inactive,inactive,inactive,,,,,,,,,,
CC(C)[C@H](N)C(=O)OCCOCn1cnc2c(=O)[nH]c(N)nc21,inactive,inactive,inactive,inactive,inactive,inactive,inactive,inactive,inactive,inactive,,,,,,,,,,
Oc1cc(O)c2c(c1)O[C@H](c1ccc(O)c(O)c1)[C@H](O)C2,inactive,inactive,inactive,inactive,inactive,inactive,inactive,inactive,inactive,inactive,,,,,,,,,,
NC(=S)Nc1cccc2ccccc12,,,,,,,,,,,29.3% [at 6.97 µM],-1.04% [at 6.97 µM],5.93% [at 6.97 µM],0.974% [at 6.97 µM],15.1% [at 6.97 µM],-0.289% [at 6.97 µM],15.9% [at 6.97 µM],11.2% [at 6.97 µM],"0.057% [at 6.97 µM, active compounds read high]",6.18% [at 6.97 µM]
CO[Si](CCCNCCC[Si](OC)(OC)OC)(OC)OC,inactive,inactive,inactive,inactive,inactive,inactive,inactive,inactive,inactive,inactive,,,,,,,,,,
CCCCCCC(=O)OCC,inactive,inactive,inactive,inactive,inactive,inactive,inactive,inactive,inactive,inactive,,,,,,,,,,
C=C(C)[C@H]1CC=C(C)CC1,inactive,inactive,inactive,inactive,inactive,inactive,inactive,inactive,inactive,inactive,,,,,,,,,,
O=C(O)C1CCC1,inactive,inactive,inactive,inactive,inactive,inactive,inactive,inactive,inactive,inactive,,,,,,,,,,
NC1CCN(c2cccc(Cl)n2)CC1,inactive,inactive,inactive,inactive,inactive,inactive,inactive,inactive,inactive,inactive,,,,,,,,,,
OCC(O)[C@@H](O)[C@H](O)[C@H](O)CO[C@H]1O[C@H](CO)[C@@H](O)[C@H](O)[C@H]1O (stereo not given in full),inactive,inactive,inactive,inactive,inactive,inactive,inactive,inactive,inactive,inactive,,,,,,,,,,
CCO[Si](CCCN=C=O)(OCC)OCC,inactive,inactive,inactive,inactive,inactive,inactive,inactive,inactive,inactive,inactive,,,,,,,,,,
OCc1ccccn1,inactive,inactive,inactive,inactive,inactive,inactive,inactive,inactive,inactive,inactive,,,,,,,,,,
CCCCCCOC(=O)CC(CC(=O)OCCCCCC)(OC(=O)CCC)C(=O)OCCCCCC,inactive,inactive,inactive,inactive,inactive,inactive,inactive,inactive,inactive,inactive,,,,,,,,,,
CCCCCCCCCCCCCCC,inactive,inactive,inactive,inactive,inactive,inactive,inactive,inactive,inactive,inactive,,,,,,,,,,
Cc1c(F)cc2c(=O)c(C(=O)O)cn3c2c1CCC3C (stereo not given),inactive,inactive,inactive,inactive,inactive,inactive,inactive,inactive,inactive,inactive,,,,,,,,,,
COC(C(=O)O)c1ccccc1 (stereo not given),inactive,inactive,inactive,inactive,inactive,inactive,inactive,inactive,inactive,inactive,,,,,,,,,,
O=S(=O)(O)c1ccccc1O,inactive,inactive,inactive,inactive,inactive,inactive,inactive,inactive,inactive,inactive,,,,,,,,,,
CC1CCN(CCCC(=O)c2ccc(F)cc2)CC1,inactive,inactive,inactive,inactive,inactive,inactive,inactive,inactive,inactive,inactive,,,,,,,,,,
OC/C=C/c1ccccc1,inactive,inactive,inactive,inactive,inactive,inactive,inactive,inactive,inactive,inactive,,,,,,,,,,
CC(C)(C)N(CCO)CCO,inactive,inactive,inactive,inactive,inactive,inactive,inactive,inactive,inactive,inactive,,,,,,,,,,
CCCCCOC(=O)Nc1nc(=O)n([C@@H]2O[C@H](C)[C@@H](O)[C@H]2O)cc1F,inactive,inactive,inactive,inactive,inactive,inactive,inactive,inactive,inactive,inactive,,,,,,,,,,
